Experimental data reported in publication PMC5540273 (PLoS ONE, 2017).

Legend:
Conditions in all cases: concentration: 1 μM, replicates: in singlicate; n = 1
BLK = system: BLK
BMPR1A = system: BMPR1A
BMPR1B = system: BMPR1B
BMPR2 = system: BMPR2
BMX = system: BMX
BRAF = system: BRAF
BRK = system: T1, BRK
T1 construct: gene PTK6

BRSK1 = system: BRSK1
BRSK2 = system: BRSK2
BTK = system: BTK
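Further: KINOMEscan kinase panel screen.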

SMILES	%Inh (BLK) [%]	%Inh (BMPR1A) [%]	%Inh (BMPR1B) [%]	%Inh (BMPR2) [%]	%Inh (BMX) [%]	%Inh (BRAF) [%]	%Inh (BRK) [%]	%Inh (BRSK1) [%]	%Inh (BRSK2) [%]	%Inh (BTK) [%]
O=C(NCCNc1ccnc(Nc2ccc(F)cc2)n1)Nc1ccccc1F [GSK1379880]	6	0	0	0	0	0	6	0	0	0
Cc1nnc(-c2ccc3ncc(-c4ccc(S(C)=O)cc4)n3c2)o1 (stereo not shown)	0	9	16	18	0	62	14	14	0	24
O=C(NOCC1CC1)c1ccc(F)c(F)c1Nc1ccc(I)cc1Cl	0	0	0	0	0	0	0	0	0	0
Cc1cccc(-c2nc(Nc3ccc4ncsc4c3)c3ccccc3n2)n1 [GW867588]	11	0	0	15	0	7	0	0	0	0
Cc1cn2c(=O)cc(N3CCOCC3)nc2n1Cc1cccc(Cl)c1Cl [GSK2334006]	37	19	0	0	10	15	5	14	0	0
Fc1ccc(-c2ncn(CCCN3CCOCC3)c2-c2cccnc2)cc1 [SB-211743]	16	0	0	16	0	2	0	0	4	0
CC(C)(C)n1cnc2c(N)ncnc21 [SKF-97359]	0	0	0	36	0	0	0	0	3	19
Cc1ccc(C(=O)NCC(N)=O)cc1-n1c(C)cc(OCc2ccc(F)cc2F)c(Br)c1=O	14	2	0	0	24	0	23	11	39	0
Cc1nnc(-c2ccc(C)c(-c3ccc(C(=O)Nc4ccc(NS(C)(=O)=O)cc4)cc3)c2)o1 [GW702865]	14	0	0	9	16	0	3	9	0	40
Cc1cccc(-c2nc(-c3ccc(S(C)(=O)=O)cc3)sc2-c2ccncc2)c1	0	0	0	0	0	15	0	40	27	0
COc1ccc(Nc2nccc(N3CCC(NC(=O)Nc4cc(C)ccc4C)C3)n2)cc1 (stereo not shown) [GSK1379741]	0	0	0	0	0	0	5	0	0	0
COc1ccc(COc2cc(-n3cnc4ccccc43)sc2C(N)=O)cc1 [GSK1024304]	37	0	0	0	0	0	3	0	5	0
O=c1cc(N2CCOCC2)nc2n(Cc3cccc(Cl)c3Cl)c(C3CC3)nn12 [GSK2358994]	0	15	0	13	19	0	0	3	0	0
O=C(Nc1n[nH]c2cc(-c3cccc(F)c3)ccc12)C1CC1 [SB-735464]	0	16	65	28	0	1	0	34	33	0
CCc1ccnc(/C=C/c2n[nH]c3cc(Sc4ccccc4C(=O)NC)ccc23)c1	17	0	0	17	0	4	0	27	17	0
O=c1cc(N2CCOCC2)nc2n(Cc3cccc4ccccc34)ccn12 [GSK2333389]	21	0	0	0	7	9	0	1	0	0
